Only some compounds are listed: those with a hit (about 0.99% of all), similar ones and a draw of the others.
TRHR PAM – allosteric enhancers of human TRH receptor; enhancement, % at 2 µM; P34981; actives 0.66% (n = 360,000); TRHR cells, fluo-8 calcium fluorescence, EC20 TRH enhancement; in the data active means enhancement above about 30%
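Enhancer read-out: after compound pinning and an initial kinetic agonist-mode read, an EC20 of TRH (10 nM final) was injected and fluo-8 calcium signal (Ex 480/Em 530) followed at 1 s/cycle for 100 cycles in TRHR-expressing cells.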
TRPV1 PAM – human TRPV1 potentiation. TRPV1-expressing cells, Fluo-8 calcium influx, capsaicin EC20 potentiation. potentiation, % at 8.33 µM. actives 0.02% (n = 320,000); in the data active means potentiation above about 80%; inconclusive means between about 30% and that limit
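Fluo-8 calcium influx in TRPV1-expressing cells, kinetic read (ex 480/em 520 nm). Compound added and read 3 min for agonist activity, followed by capsaicin at EC20 final and 2 min further read for enhancement.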
TRPML1 inh – inhibitors of human TRPML1 channel; actives 0.02% (n = 390,000); activity change, negative = inhibition, % (no concentration beside the values); TRPML1-inducible cells, Ca2+ dye fluorescence, FDSS; stronger effect = lower value; inhibition of EC80 agonist-evoked calcium signal; in the data active means activity change below about -50%; inconclusive means between about -30% and that limit;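 further: stimulus is agonist 54-4 at its EC80 concentration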
Target sequence (Q9GZU1 whole entry, looked up): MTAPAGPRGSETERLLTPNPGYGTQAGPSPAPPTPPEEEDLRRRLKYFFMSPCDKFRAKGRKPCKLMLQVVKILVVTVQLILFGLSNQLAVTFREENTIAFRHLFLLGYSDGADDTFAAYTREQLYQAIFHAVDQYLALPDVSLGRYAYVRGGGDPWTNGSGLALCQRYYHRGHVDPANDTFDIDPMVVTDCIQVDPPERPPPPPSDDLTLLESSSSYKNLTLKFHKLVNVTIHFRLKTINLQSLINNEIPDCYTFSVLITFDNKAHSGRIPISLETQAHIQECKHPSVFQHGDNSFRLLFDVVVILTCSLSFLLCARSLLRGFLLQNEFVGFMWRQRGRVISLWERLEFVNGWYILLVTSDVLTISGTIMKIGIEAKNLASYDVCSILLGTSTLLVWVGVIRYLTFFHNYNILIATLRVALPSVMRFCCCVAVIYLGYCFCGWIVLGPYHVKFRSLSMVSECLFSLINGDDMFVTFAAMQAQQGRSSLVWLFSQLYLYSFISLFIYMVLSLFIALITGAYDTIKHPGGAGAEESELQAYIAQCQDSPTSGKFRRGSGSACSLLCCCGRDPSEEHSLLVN
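Calcium fluorescence in TRPML1-DL cells induced overnight with Tet: a 110 s read after compound pin addition, then a 110 s antagonist read after challenge with 54-4 at 4 uM final (EC80).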
TRPML1 agonist – activates the human TRPML1 channel; AID 624414; TRPML1-expressing cells, Ca2+ dye fluorescence, FDSS; activation, % (concentration not given with the values); actives 0.12% (n = 410,000); in the data active means activation above about 50%; inconclusive means mostly about 30% to 49%
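Calcium fluorescence on an FDSS kinetic reader gave the read-out. Tet-induced TRPML1-DL cells were plated overnight, dye-loaded (Ca8 with quencher, 45-90 min, room temperature, dark), then read 110 s after compound addition, and again 110 s after 4uM final 54-4 (EC80).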
TRPV1 agonist – human TRPV1 agonism; Q8NER1; TRPV1-expressing cells, Fluo-8 calcium influx, agonist mode; activation, % at 8.33 µM; actives 0.19% (n = 320,000); in the data active means activation above about 80%; inconclusive means between about 30% and that limit
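Cells expressing TRPV1 were dye-loaded with Fluo-8 and read kinetically: 10 s baseline, 3 min after compound (agonist portion), then 2 min after EC20 capsaicin (allosteric enhancer portion). Calcium-bound dye fluorescence at 480/520 nm.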
TRHR agonist – activates the human TRH receptor; P34981; activation, % at 2 µM; actives 0.18% (n = 360,000); TRHR cells, calcium flux fluo-8, FDSS agonist mode; in the data active means activation above about 30%
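Steps: seed TRHR cells overnight; add fluo-8 no-wash Ca dye, RT 30 min–1.5 h; record 10 s baseline; pin-transfer compounds; monitor fluorescence 1 cycle/s for the agonist window. Calcium increases flag candidate agonists.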
Numbers stand for hits; 0 = inactive; ? = inconclusive; - = no result shown.

SMILES	TRHR PAM	TRPV1 PAM	TRPML1 inh	TRPML1 agonist	TRPV1 agonist	TRHR agonist
Cc1ccccc1-c1nc(CN2CCC(C(=O)NCc3ccc(F)cc3)CC2)c(C)o1	44	-	0	0	-	0
Cc1cc(NC(=O)c2ccc([N+](=O)[O-])cc2Cl)ccc1NC(=O)c1ccco1	0	0	0	0	0	0
Cc1ccc(NC(=O)c2cc(N3C(=O)C4CC=CCC4C3=O)ccc2N2CCOCC2)cc1Cl (stereo not given)	38.6	0	0	0	0	0
Cc1cccc(N2C(=O)c3cccc4c(N)ccc(c34)C2=O)c1	0	0	0	104	148	132
COc1ccc(CNC(=O)CSc2nc3ccc(N)cc3s2)cc1	0	0	0	0	0	42
Cc1nn2c(=O)c3c4c(sc3nc2n1-c1ccccc1)COC(C)(C)C4	40	0	0	0	0	0
CCCC(=O)NCCc1nc2ccccc2n1CC(=O)c1ccccc1	0	0	0	0	0	0
S=c1ncc2n[nH]nc2[nH]1	-	-	-	0	-	-
O=C(COc1ccccc1C(=O)Nc1ccccc1)Nc1cccc(Cl)c1	-	-	-	0	-	-
Cc1c(C)c(C)c(/C=C/c2ccnc3ccccc23)c(C)c1C	-	-	-	0	-	-
CCOc1ccccc1N1CCN(Cc2ccc(Br)s2)CC1	0	0	0	0	?	0
CC1CC(Nc2ccccc2)c2ccccc2N1C(=O)c1ccco1 (stereo not given)	0	0	0	0	0	0
O=S1(=O)CCOCCCN1Cc1ccc(F)cc1	-	-	-	0	-	-
CCc1ccc(OCc2nnc(SCC(=O)NCC3CCCO3)n2C)cc1 (stereo not given)	0	0	0	0	0	0
CC(=O)c1ccc(C(=O)Nc2ccc3c(c2)C(=O)NC3=O)cc1	0	?	0	0	0	0
COc1ccc(OC)c(/C=C/c2sc3ccccc3[n+]2C)c1	-	-	-	0	-	-
COc1ccc(N2CCN(C(c3ccc(C)cc3)c3nnnn3C(C)(C)C)CC2)cc1 (stereo not given)	-	-	-	0	-	-
COc1cc(OC)cc(-c2cc3nc(C)c(CCC(=O)Nc4ccc(F)c(Cl)c4)c(C)n3n2)c1	0	-	0	0	-	0
Cc1ccc(C)c(N2CCN(S(=O)(=O)c3c(C(=O)N4CCC(C)CC4)c(C)n(C)c3C)CC2)c1	0	-	0	55	-	0
CN1CCN(c2cc(=O)n(C3CCCCC3)c(=O)[nH]2)CC1	0	0	0	0	0	0
CC[Si](CC)(CC)O[C@H]([C@@H](C)COCOC)[C@@H](C)COCc1ccc(OC)cc1	-	-	0	0	-	-
CCCCNc1c2c3c(cccc3n(C)c1=O)C(=O)c1ccccc1-2	0	0	0	88.8	?	94.4
COc1cc2c(c(OC)c1)C(c1cccc(F)c1F)CC(=O)N2 (stereo not given)	0	-	0	57	-	0
COC(=O)c1ccc(C(=O)OC)c(NC(=O)CN(C)Cc2ccccc2)c1	31	0	0	0	?	0
CCCC(=O)N1CCN(Cc2ccc3c(c2)OCO3)CC1	0	0	0	0	0	0
SMILES	TRHR PAM	TRPV1 PAM	TRPML1 inh	TRPML1 agonist	TRPV1 agonist	TRHR agonist
CN(C)c1ccc2ccc3cccc4ccc1c2c34	-	-	-	0	-	-
Cc1cccc(C(C)n2nnc3ccccc32)c1O (stereo not given)	0	86	0	0	0	0
COc1ccc(CC(=O)Nc2cccc3ccccc23)cc1OC	0	0	0	0	89	0
Cc1cc2c(s1)c1cnn(Cc3ccc(Cl)c(F)c3)c(=O)c1n2C	0	-	-	-	-	0
c1ccc(Nc2nc(NCc3ccco3)nc3nccnc23)cc1	-	-	-	0	-	-
CCOC(=O)c1ccc(N2C(=O)c3n[nH]c(-c4ccco4)c3C2c2cccc(F)c2)cc1 (stereo not given)	34	-	0	0	-	0
CC(C)Oc1ccc(OCCCN2CCCCCC2)cc1	0	0	0	0	0	0
COC(c1ccccc1)(c1ccccc1)C(Oc1nccc(C)n1)C(=O)O (stereo not given)	31	0	0	0	0	0
O=C(Nc1nc2c(s1)CN(Cc1ccccc1)CC2)c1cccc(S(=O)(=O)N2CCc3ccccc32)c1	0	0	0	0	0	46
O=C(NC1CCCCCC1)C1CCN(S(=O)(=O)c2ccc(F)cc2)CC1	0	0	0	0	0	0
COC(=O)c1ccc(C(=O)OC)c(NC(=O)CN(C)Cc2cccc(Cl)c2Cl)c1	0	0	0	0	?	0
CN(N=O)c1ccc(/C=C/c2ccccc2)cc1	-	-	-	0	-	-
Cc1cc2c(s1)c1cnn(Cc3c(F)ccc(C)c3F)c(=O)c1n2C	0	-	-	-	-	0
CCOC(=O)c1scc(-c2ccccc2)c1S(=O)(=O)Nc1ccc(N(C)C)cc1	52.6	-	0	0	-	0
O=C(COC(=O)C12CC3CC(CC(C3)C1)C2)Nc1ccc2[nH]c(=O)[nH]c2c1	0	0	0	0	92	0

Compound activity deposited in PubChem by National Center for Advancing Translational Sciences (NCATS).
